The whole screen tested about 5,500 compounds, of which about 2,000 (36%) were called active. About 18% were inconclusive and are not listed. No stated cut-off is given here; in the data, active means normalized growth mostly below about 0.91 (no sharp cut-off); inconclusive means no clear call, values can overlap the other calls; inactive means mostly above about 0.92. The list shows a part of the results.
Test: chemical genetic growth profiling, strain panel (AID 1159580);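 further: tested at 20 µM; growth read once vehicle control cultures reached saturation at 30 °C; 1 = growth at the plate median or of vehicle wells; lower values mean less growth of the strain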
Details: S. cerevisiae deletion strains, growth OD

Measured: normalized growth

CC(=O)NC(C(=O)O)C(C)(C)SN=O (centres undefined)
inactive: locus YAL013W, strain DEP1, active compounds read low 1.02 | locus YAL021C, strain ccr4, active compounds read low 1.01 | locus YAL026C, strain drs2, active compounds read low 0.992 | locus YAL030W, strain snc1, active compounds read low 0.991 | locus YBL061C, strain skt5, active compounds read low 0.984 | locus YBR009C, strain hhf1, active compounds read low 1 | locus YBR021W, strain FUR4, active compounds read low 0.977 | locus YBR023C, strain chs3, active compounds read low 0.994 | locus YBR171W, strain sec66, active compounds read low 0.993 | locus YBR229C, strain ROT2, active compounds read low 1.01 | locus YBR231C, strain swc5, active compounds read low 0.996 | locus YBR279W, strain paf1, active compounds read low 0.986 | locus YCL011C, strain gbp2, active compounds read low 0.996 | locus YCL016C, strain dcc1, active compounds read low 0.985 | locus YCL029C, strain bik1, active compounds read low 0.981 | locus YCL061C, strain MRC1, active compounds read low 0.999 | locus YCL069W, strain vba3, active compounds read low 0.991 | locus YCR088W, strain abp1, active compounds read low 0.983 | locus YDL005C, strain med2, active compounds read low 0.977 | locus YDL035C, strain GPR1, active compounds read low 1 | locus YDL040C, strain nat1, active compounds read low 0.996 | locus YDL074C, strain BRE1, active compounds read low 1.06 | locus YDL101C, strain DUN1, active compounds read low 1 | locus YDL134C, strain PPH21, active compounds read low 1.01 | locus YDL185W, strain tfp1, active compounds read low 0.98 | locus YDL192W, strain arf1, active compounds read low 0.999 | locus YDR001C, strain nth1, active compounds read low 0.984 | locus YDR069C, strain doa4, active compounds read low 0.984 | locus YDR101C, strain arx1, active compounds read low 1 | locus YDR137W, strain rgp1, active compounds read low 1.04 | locus YDR150W, strain NUM1, active compounds read low 0.978 | locus YDR159W, strain sac3, active compounds read low 0.997 | locus YDR162C, strain NBP2, active compounds read low 1.03 | locus YDR195W, strain ref2 0.949 | locus YDR297W, strain sur2, active compounds read low 0.98 | locus YDR318W, strain mcm21, active compounds read low 1 | locus YDR334W, strain swr1, active compounds read low 0.976 | locus YDR335W, strain msn5, active compounds read low 0.982 | locus YDR388W, active compounds read low 1 | locus YDR392W, strain spt3, active compounds read low 0.98 | locus YDR502C, strain sam2, active compounds read low 1 | locus YEL003W, strain gim4, active compounds read low 0.988 | locus YEL037C, strain rad23, active compounds read low 0.984 | locus YEL061C, strain CIN8 (second series), active compounds read low 0.989 | locus YEL061C, strain CIN8, active compounds read low 1 | locus YER015W, strain faa2, active compounds read low 0.996 | locus YER016W, strain bim1, active compounds read low 0.991 | locus YER110C, active compounds read low 0.984 | locus YER111C, strain swi4, active compounds read low 0.981 | locus YER155C, strain BEM2 (second series), active compounds read low 0.989 | locus YER155C, strain BEM2, active compounds read low 1 | locus YER167W, strain BCK2, active compounds read low 0.995 | locus YFR010W, strain ubp6, active compounds read low 0.976 | locus YGL078C, strain dbp3, active compounds read low 0.99 | locus YGL086W, strain mad1, active compounds read low 0.988 | locus YGL167C, strain pmr1, active compounds read low 0.99 | locus YGL173C, strain kem1, active compounds read low 0.995 | locus YGL227W, strain vid30, active compounds read low 0.992 | locus YGL240W, strain doc1, active compounds read low 0.989 | locus YGL248W, strain PDE1, active compounds read low 1.01 | locus YGL253W, strain hxk2, active compounds read low 0.983 | locus YGR078C, strain PAC10, active compounds read low 1.02 | locus YGR135W, strain pre9, active compounds read low 1 | locus YGR229C, strain SMI1, active compounds read low 1.05 | locus YGR252W, strain gcn5, active compounds read low 1.01 | locus YHR013C, strain ard1, active compounds read low 0.972 | locus YHR027C, strain rpn1, active compounds read low 1.01 | locus YHR030C, strain SLT2, active compounds read low 1 | locus YHR079C, strain IRE1 (second series), active compounds read low 0.999 | locus YHR094C, strain hxt1, active compounds read low 0.98 | locus YHR129C, strain ARP1, active compounds read low 0.998 | locus YHR142W, strain chs7, active compounds read low 0.978 | locus YHR200W, strain rpn10, active compounds read low 0.992 | locus YIL066C, strain RNR3, active compounds read low 1.01 | locus YIL073C, strain SPO22, active compounds read low 0.913 | locus YIL125W, strain kgd1, active compounds read low 0.99 | locus YIR030C, strain dcg1, active compounds read low 1 | locus YJL092W, strain hpr5, active compounds read low 0.983 | locus YJL095W, strain BCK1 (second series), active compounds read low 0.989 | locus YJL095W, strain BCK1, active compounds read low 1.07 | locus YJL115W, strain asf1, active compounds read low 0.986 | locus YJL129C, strain trk1, active compounds read low 0.995 | locus YJL134W, strain LCB3, active compounds read low 1 | locus YJL154C, strain vps35, active compounds read low 0.975 | locus YJL164C, strain tpk1, active compounds read low 1 | locus YJL166W, strain qcr8, active compounds read low 0.996 | locus YJL168C, strain set2, active compounds read low 1.01 | locus YJL187C, strain SWE1 (second series), active compounds read low 1 | locus YJL187C, strain SWE1, active compounds read low 0.989

Source: PubChem BioAssay AID1159580 (chemical genetic matrix, 2015)
